Assay outcomes: PubChem BioAssay, several laboratories
Compounds with a hit are over-represented: about 3.3% of the library has one in this group of screens.
FXN GAA850 act = activators of GAA850 frataxin (FXN) promoter; HEK293 lucGAA850 FXN promoter luciferase reporter, 24 h; percent of 10 µM SAHA response; activation, % at 6 µM; actives 0.56% (n = 360,000);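 active means activation above the average of all compounds screened plus 3 SD, cutoff fixed separately per campaign, cut at about 7.5% in these data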
Statin myotox sup = suppressors of simvastatin-induced myotoxicity in C2C12 myotubes; actives 0.78% (n = 330,000); ATP luminescence, 48 h; scaled: DMSO 0, geranylgeraniol control 100; AID 602340; rescue of ATP level, % at 7.49 µM;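 active means mean ATP rescue above about 67%, or every replicate alone reaching that limit, limit read from the data, passing the limit was not always enough; inconclusive means no clear call, values can overlap the other calls; inactive means mean under the limit and some replicate under it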;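 further: myotubes were challenged with 10 µM simvastatin during compound exposure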
Wnt bcat act = Wnt/beta-catenin pathway activation | Wnt/beta-catenin reporter cell assay, activator, plate reader | activation, % at 9.35 µM | actives 1.2% (n = 300,000); in the data active means activation above about 30%, passing the limit was not always enough; inconclusive means no clear call, values can overlap the other calls
esBAF inh = inhibitors of esBAF chromatin remodeling in mouse ES cells | Bmi1-luciferase knock-in reporter, 24 h; 100% = twice the neutral-well signal | AID 602393 | reporter increase, % at 12.5 µM | actives 2% (n = 350,000); in the data active means activation above about 40%; inconclusive means no clear call, values can overlap the other calls;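 further: a rise in the Bmi1 reporter signal indicates esBAF inhibition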
MITF act = activators of MITF-driven TRPM1 promoter activity in SK-MEL-5 cells | SK-MEL-5 TRPM1-promoter luciferase, 24 h; % of positive control, neutral wells = 0 | AID 588334 | actives 0.75% (n = 300,000) | activation, % at 12.5 µM;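 active means mean activation of at least 80% with every replicate also reaching 80%; inconclusive means mean reaches 80% but some replicate falls short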
Numbers stand for hits; - = inactive; ? = inconclusive; . = not tested or not shown; ! = not active in a repeat.

SMILES	FXN GAA850 act	Statin myotox sup	Wnt bcat act	esBAF inh	MITF act
C[C@@H](C(=O)Nc1ccc2c(c1)OCCO2)n1nnc2ccccc2c1=O	-	-	-	57	101
O=C(Nc1cccnc1)c1cc(-c2ccc(Cl)cc2)on1	-	-	41	-	129
CCCN(C)C[C@H]1OCCCC[C@H](C)Oc2ccc(NC(=O)Cc3ccccc3)cc2C(=O)N([C@@H](C)CO)C[C@H]1C	.	-	.	-	.
C[C@@H]1CN([C@@H](C)CO)C(=O)c2cc(-c3cccnc3)cnc2O[C@@H]1CN(C)C(=O)C1CCCCC1	.	-	.	-	.
CC1CCCCN1CCCNC(=O)c1ccc2nc(N3CCCCC3)sc2c1 (configuration not stated)	-	-	-	58	.
CCc1ccc2[nH]c(C(=O)Nc3ccc(Br)c(C)n3)cc2c1	-	-	-	44	-
CCCNC(=O)[C@@H]1[C@@H](CO)[C@@H]2Cn3c(ccc(-c4ccncc4)c3=O)[C@H]1N2CC1CC1	.	-	.	-	.
Cc1cc(N2CCN(c3cccc(C)c3C)CC2)nc(-c2ccccc2)n1	-	117	-	-	-
Cn1cccc1CNC(=O)Nc1ccc(Cl)cc1	-	-	.	-	-
Cc1ccc(NC(=O)c2ccc(OCC3CCCO3)cc2)cc1Cl (configuration not stated)	-	-	42	78	.
C[C@@H](NC(=O)C[C@H]1C=C[C@H](NC(=O)CN2CCOCC2)[C@@H](CO)O1)c1ccccc1	.	-	.	-	.
CCc1ccc2oc(=O)cc(CN(C)Cc3ccccc3)c2c1	-	-	.	-	-
CCNc1ccc(Br)cc(C(=O)/C=C/c2ccc(Cl)cc2Cl)c1=O	-	82	-	-	-
Cc1noc(C)c1S(=O)(=O)Nc1ccc2c(c1)C(=O)N([C@@H](C)CO)C[C@H](C)[C@@H](CN(C)S(=O)(=O)c1cn(C)cn1)OCCCC[C@H](C)O2	.	.	.	-	.
C[C@H]1CN([C@@H](C)CO)C(=O)c2cc(NC(=O)Cc3cn(C)c4ccccc34)ccc2O[C@H]1CN(C)Cc1ccc(C(=O)Nc2ccccc2N)cc1	.	86	.	-	.
Nc1cnc(Nc2ccc(Br)cc2)nc1N	-	-	-	53	-
CN(C)C(=O)c1ccc(-c2ccc3c(c2)[C@@H]2[C@@H](CCN2C(=O)c2ccc4c(c2)OCO4)[C@H](CO)N3)cc1	.	-	.	-	.
O=C(c1cc(Br)c(Br)s1)N1CCc2ccccc2C1	-	-	-	42	-
Nc1cccc(-c2nc3ccccc3[nH]2)c1	-	-	.	62	-
CCc1ccc2[nH]c(C(=O)Nc3ccc(F)cc3Br)cc2c1	-	-	-	-	-
CSc1nc2ccc(NC(=O)c3ccc(F)c(F)c3)cc2s1	-	.	51.2	.	-
OCc1c(OCc2cccc(F)c2)ccc2ccccc12	-	-	-	62.7	-
CC(=O)C1=C(c2cccc([N+](=O)[O-])c2)N(C(C)=O)n2c(C)nnc2S1	-	.	75.1	.	-
COc1cc2cnc(-c3ccccc3)cc2cc1OC	-	-	-	-	-
CN(CC(=O)Nc1ccccc1Br)C(=O)COc1ccc2ccccc2c1	-	-	-	41	-
SMILES	FXN GAA850 act	Statin myotox sup	Wnt bcat act	esBAF inh	MITF act
Clc1cccc(Cl)c1CSc1nnc(-c2ccncc2)s1	-	-	-	-	.
CCCC(=O)Nc1cc(-c2nn(C)c(=O)c3ccccc23)ccc1N1CCOCC1	-	-	-	-	-
O=C(COCc1cc(-c2cccs2)on1)NC1CCCCC1	-	-	-	-	-
O=C(CSc1nc2ccccc2[nH]1)c1ccccc1F	-	-	?	52	-
COc1ccc(S(=O)(=O)N[C@H]2CC[C@@H](CCNC(=O)Cc3ccccn3)O[C@@H]2CO)cc1	.	-	.	-	.
COc1cccc(C(=O)Nc2ccccc2C(=O)N2CCCC2)c1	-	100	-	-	-
COCc1cn(CC[C@@H]2CC[C@@H](NC(=O)Nc3ccc(Cl)cc3)[C@H](CO)O2)nn1	.	-	.	-	.
CCn1c(CSCc2ccccc2)n[nH]c1=S	-	-	-	-	-
CCOc1ccc(Nc2ncnc3c2cnn3Cc2ccccc2)cc1	-	-	-	-	-
COc1cccc(NC(=O)CCN2CCN(c3ccccc3F)CC2)c1	-	77.6	-	-	-
Cc1ccc(C)c(S(=O)(=O)NCc2ccc(C(=O)N3CCCCC3C)cc2)c1 (configuration not stated)	-	114	.	-	-
COc1ccc(C(=O)NC(=S)NC(C)(C)C)cc1Br	-	-	-	59	-
CN(C)C(CNC(=O)c1cccc(OC(F)F)c1)c1ccco1 (configuration not stated)	-	-	-	45	-
NNC(=O)c1ccc(CSc2cccc3cccnc23)cc1	-	-	-	-	-
CCC(=O)N[C@H]1CC[C@@H](CC(=O)OC)O[C@@H]1CO	.	-	.	-	.
O=C(NCCc1ccc(F)cc1)Nc1ccc2c(c1)OCO2	-	.	48	.	-
COC(=O)c1ccc(N2CCCCC2)c(N)c1	-	-	-	58.5	87.5
Cc1ccccc1OCC(=O)Nc1cccc(Cl)c1C	-	-	-	-	-
Cc1csc(NC(=O)c2cc(C)oc2C)n1	-	-	.	63	-
CN(C)c1ccc2c(c1)[C@H]1C[C@H](CC(=O)NCc3cccc(F)c3)O[C@@H](CO)[C@H]1O2	.	-	.	-	.
CCc1nc2c(sc3nc4c(cc32)COC(C)(C)C4)c(=O)n1CCN(CC)CC	-	-	-	-	-
FC(F)(F)c1ccccc1Cc1c(-c2ccccc2)nc2ccc(Cl)cn12	.	-	-	-	.
O=C(NCCc1ccccc1)Nc1ccc2c(c1)OCO2	-	.	-	.	-
COc1ccc(C#Cc2cnc3c(c2)C(=O)N([C@H](C)CO)C[C@H](C)[C@@H](CN(C)C(=O)Nc2cccc(OC)c2)O3)cc1	-	112.0!	-	-	.
Cc1cccc(OCCNc2ncccc2[N+](=O)[O-])c1	-	-	-	74	.
SMILES	FXN GAA850 act	Statin myotox sup	Wnt bcat act	esBAF inh	MITF act
Cc1ccccc1-n1c(SCC(=O)N2CCCCC2)nc(O)cc1=O	-	-	-	-	-
O=C(CSc1nnc([C@@H]2CCCN2)o1)c1ccc(Cl)cc1	-	-	37	-	-
COc1ccc(S(=O)(=O)Nc2ccc3c(c2)[C@H]2C[C@@H](CC(=O)O)O[C@H](CO)[C@H]2O3)cc1	.	-	.	-	.
CCOC(=O)C1CCN(C(=O)COC(=O)c2nc3nc(C)cc(C)n3n2)CC1	-	-	-	.	-
CCN1CCN(c2ccc(NC(=O)c3ccc([N+](=O)[O-])o3)cc2Cl)CC1	-	.	-	.	-
C/[N+]([O-])=C/c1c(OCc2ccccc2)ccc2ccccc12	-	-	-	?	-
Cc1cc(C(=O)CSc2nc3ccccc3[nH]2)c(C)n1C	-	.	62	.	-
N#Cc1c(-c2ccccc2)ccnc1Oc1ccccc1	-	-	.	49	-
Cc1ccnc(NC(=O)c2ccc(OCC3CCCO3)cc2)c1 (configuration not stated)	-	.	35	.	-
COC(=O)c1ccc(-c2nc3ccc(C)cc3o2)cc1	-	-	55	52	-
Cc1noc(C)c1S(=O)(=O)Nc1ccc2c(c1)C(=O)N([C@@H](C)CO)C[C@@H](C)[C@H](CN(C)C(=O)CCC(F)(F)F)OCCCC[C@H](C)O2	.	.	.	-	.
O=C(N/N=C/c1ccc(N2CCOCC2)cc1)c1ccccn1	-	.	36	.	-
CCCNC(=O)Nc1ccc2c(c1)C(=O)N(C)C[C@@H](OC)[C@H](C)CN(CC1CCCC1)[C@@H](C)CO2	.	-	.	-	.
Cc1cc2c(cc1C)CN(c1ccccc1)C2	-	-	49	48	96
